# Measured values taken from the supplement of paper PMC4466140.
# What was measured:
# Test in all cases: SPOT peptide array binding signal intensity (averaged, normalized) (arbitrary units (background-subtracted, floor 0; scale differs between SH3 domains)); higher = stronger binding of the SH3 domain to the peptide
# AgAbp1 = biological target: AgAbp1
# Description: (§1)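 GST-tagged SH3 domains from S. cerevisiae (Sc), A. gossypii (Ag), C. albicans (Ca) and S. pombe (Sp) were incubated at 10 ug/ml overnight at 4 C on cellulose SPOT membranes carrying 292 synthetic 15-mer peptides mined from the S. cerevisiae proteome (cysteines replaced by serines). Binding was detected with anti-GST antibody, HRP secondary and chemiluminescence, quantified with Genespotter, and reported as normalized spot intensities averaged over biological replicates.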
# AgBbc1 = biological target: AgBbc1
# Description: as §1
# AgBem1-D1 = biological target: AgBem1-D1
# Description: as §1
# AgBzz1-D1 = biological target: AgBzz1-D1
# Description: as §1
# AgBzz1-D2 = biological target: AgBzz1-D2
# Description: as §1
# AgCyk3 = biological target: AgCyk3
# Description: as §1
# AgFus1 = biological target: AgFus1
# Description: as §1
# AgHof1 = biological target: AgHof1
# Description: as §1
# AgHse1 = biological target: AgHse1
# Description: as §1
# AgLsb1 = biological target: AgLsb1
# Description: as §1
# AgLsb4 = biological target: AgLsb4
# Description: as §1
# AgMyo5 = biological target: AgMyo5
# Description: as §1
# AgNbp2 = biological target: AgNbp2
# Description: as §1
# AgRvs167 = biological target: AgRvs167
# Description: as §1
# AgSho1 = biological target: AgSho1
# Description: as §1
# AgSla1-D1-D2 = biological target: AgSla1-D1-D2
# Description: as §1
# AgSla1-D3 = biological target: AgSla1-D3
# Description: as §1
# CaAbp1-D1 = biological target: CaAbp1-D1
# Description: as §1
# CaAbp1-D2 = biological target: CaAbp1-D2
# Description: as §1
# CaBbc1 = biological target: CaBbc1
# Description: as §1
# CaBem1-D1 = biological target: CaBem1-D1
# Description: as §1
# CaBzz1-D1 = biological target: CaBzz1-D1
# Description: as §1
# CaBzz1-D2 = biological target: CaBzz1-D2
# Description: as §1
# CaCyk3 = biological target: CaCyk3
# Description: as §1
# CaFus1 = biological target: CaFus1
# Description: as §1
# CaHof1 = biological target: CaHof1
# Description: as §1
# CaHse1 = biological target: CaHse1
# Description: as §1
# CaLsb1 = biological target: CaLsb1
# Description: as §1
# CaLsb4 = biological target: CaLsb4
# Description: as §1
# CaMyo5 = biological target: CaMyo5
# Description: as §1
# CaNbp2 = biological target: CaNbp2
# Description: as §1
# CaRvs167 = biological target: CaRvs167
# Description: as §1
# CaRvs167-3 = biological target: CaRvs167-3
# Description: as §1
# CaSho1 = biological target: CaSho1
# Description: as §1
# CaSla1-D1-D2 = biological target: CaSla1-D1-D2
# Description: as §1
# CaSla1-D3 = biological target: CaSla1-D3
# Description: as §1
# ScAbp1 = biological target: ScAbp1
# Description: as §1
# ScBbc1 = biological target: ScBbc1
# Description: as §1
# ScBem1-D1 = biological target: ScBem1-D1
# Description: as §1
# ScBzz1-D1 = biological target: ScBzz1-D1
# Description: as §1
# ScBzz1-D2 = biological target: ScBzz1-D2
# Description: as §1
# ScCyk3 = biological target: ScCyk3
# Description: as §1
# ScFus1 = biological target: ScFus1
# Description: as §1
# ScHof1 = biological target: ScHof1
# Description: as §1
# ScHse1 = biological target: ScHse1
# Description: as §1
# ScLsb1 = biological target: ScLsb1
# Description: as §1
# ScLsb2 = biological target: ScLsb2
# Description: as §1
# ScLsb3 = biological target: ScLsb3
# Description: as §1
# ScLsb4 = biological target: ScLsb4
# Description: as §1
# ScMyo3 = biological target: ScMyo3
# Description: as §1
# ScMyo5 = biological target: ScMyo5
# Description: as §1
# ScNbp2 = biological target: ScNbp2
# Description: as §1
# ScPex13 = biological target: ScPex13
# Description: as §1
# ScRvs167 = biological target: ScRvs167
# Description: as §1
# ScSho1 = biological target: ScSho1
# Description: as §1
# ScSla1-D1-D2 = biological target: ScSla1-D1-D2
# Description: as §1
# ScSla1-D3 = biological target: ScSla1-D3
# Description: as §1
# SpAbp1-D1 = biological target: SpAbp1-D1
# Description: as §1
# SpBbc1 = biological target: SpBbc1
# Description: as §1
# SpBzz1-D1 = biological target: SpBzz1-D1
# Description: as §1
# SpBzz1-D2 = biological target: SpBzz1-D2
# Description: as §1
# SpCyk3 = biological target: SpCyk3
# Description: as §1
# SpHof1 = biological target: SpHof1
# Description: as §1
# SpHof1-2 = biological target: SpHof1-2
# Description: as §1
# SpHof1-3 = biological target: SpHof1-3
# Description: as §1
# SpHse1 = biological target: SpHse1
# Description: as §1
# SpLsb1 = biological target: SpLsb1
# Description: as §1
# SpLsb4 = biological target: SpLsb4
# Description: as §1
# SpMyo1 = biological target: SpMyo1
# Description: as §1
# SpNbp2 = biological target: SpNbp2
# Description: as §1
# SpPex13 = biological target: SpPex13
# Description: as §1
# SpRvs167 = biological target: SpRvs167
# Description: as §1
# SpSla1-D1-D2 = biological target: SpSla1-D1-D2
# Description: as §1
# SpSla1-D3 = biological target: SpSla1-D3
# Description: as §1
binder,measurement,setting,value
QQNRPLPQLPNRNNR,SPOT peptide array binding signal intensity,AgAbp1,30
same,SPOT peptide array binding signal intensity,AgBbc1,585
same,SPOT peptide array binding signal intensity,AgBem1-D1,98.5
same,SPOT peptide array binding signal intensity,AgBzz1-D1,73
same,SPOT peptide array binding signal intensity,AgBzz1-D2,80
same,SPOT peptide array binding signal intensity,AgCyk3,102
same,SPOT peptide array binding signal intensity,AgFus1,17
same,SPOT peptide array binding signal intensity,AgHof1,938
same,SPOT peptide array binding signal intensity,AgHse1,29
same,SPOT peptide array binding signal intensity,AgLsb1,148
same,SPOT peptide array binding signal intensity,AgLsb4,1970
same,SPOT peptide array binding signal intensity,AgMyo5,≤ 0
same,SPOT peptide array binding signal intensity,AgNbp2,0.5
same,SPOT peptide array binding signal intensity,AgRvs167,797
same,SPOT peptide array binding signal intensity,AgSho1,2750
same,SPOT peptide array binding signal intensity,AgSla1-D1-D2,1
same,SPOT peptide array binding signal intensity,AgSla1-D3,≤ 0
same,SPOT peptide array binding signal intensity,CaAbp1-D1,32
same,SPOT peptide array binding signal intensity,CaAbp1-D2,6
same,SPOT peptide array binding signal intensity,CaBbc1,1000
same,SPOT peptide array binding signal intensity,CaBem1-D1,26.5
same,SPOT peptide array binding signal intensity,CaBzz1-D1,132
same,SPOT peptide array binding signal intensity,CaBzz1-D2,90.5
same,SPOT peptide array binding signal intensity,CaCyk3,35
same,SPOT peptide array binding signal intensity,CaFus1,74
same,SPOT peptide array binding signal intensity,CaHof1,17
same,SPOT peptide array binding signal intensity,CaHse1,49.2
same,SPOT peptide array binding signal intensity,CaLsb1,1.5
same,SPOT peptide array binding signal intensity,CaLsb4,4700
same,SPOT peptide array binding signal intensity,CaMyo5,4
same,SPOT peptide array binding signal intensity,CaNbp2,100
same,SPOT peptide array binding signal intensity,CaRvs167,1040
same,SPOT peptide array binding signal intensity,CaRvs167-3,1.75
same,SPOT peptide array binding signal intensity,CaSho1,658
same,SPOT peptide array binding signal intensity,CaSla1-D1-D2,738
same,SPOT peptide array binding signal intensity,CaSla1-D3,3.25
same,SPOT peptide array binding signal intensity,ScAbp1,62
same,SPOT peptide array binding signal intensity,ScBbc1,65
same,SPOT peptide array binding signal intensity,ScBem1-D1,9
same,SPOT peptide array binding signal intensity,ScBzz1-D1,25
same,SPOT peptide array binding signal intensity,ScBzz1-D2,21
same,SPOT peptide array binding signal intensity,ScCyk3,4
same,SPOT peptide array binding signal intensity,ScFus1,22
same,SPOT peptide array binding signal intensity,ScHof1,70.2
same,SPOT peptide array binding signal intensity,ScHse1,≤ 0
same,SPOT peptide array binding signal intensity,ScLsb1,95
same,SPOT peptide array binding signal intensity,ScLsb2,36.5
same,SPOT peptide array binding signal intensity,ScLsb3,6550
same,SPOT peptide array binding signal intensity,ScLsb4,1180
same,SPOT peptide array binding signal intensity,ScMyo3,≤ 0
same,SPOT peptide array binding signal intensity,ScMyo5,≤ 0
same,SPOT peptide array binding signal intensity,ScNbp2,23
same,SPOT peptide array binding signal intensity,ScPex13,1010
same,SPOT peptide array binding signal intensity,ScRvs167,1370
same,SPOT peptide array binding signal intensity,ScSho1,6410
same,SPOT peptide array binding signal intensity,ScSla1-D1-D2,383
same,SPOT peptide array binding signal intensity,ScSla1-D3,2
same,SPOT peptide array binding signal intensity,SpAbp1-D1,17
same,SPOT peptide array binding signal intensity,SpBbc1,28
same,SPOT peptide array binding signal intensity,SpBzz1-D1,450
same,SPOT peptide array binding signal intensity,SpBzz1-D2,1.5
same,SPOT peptide array binding signal intensity,SpCyk3,123
same,SPOT peptide array binding signal intensity,SpHof1,1520
same,SPOT peptide array binding signal intensity,SpHof1-2,1990
same,SPOT peptide array binding signal intensity,SpHof1-3,1170
same,SPOT peptide array binding signal intensity,SpHse1,14
same,SPOT peptide array binding signal intensity,SpLsb1,82.8
same,SPOT peptide array binding signal intensity,SpLsb4,6900
same,SPOT peptide array binding signal intensity,SpMyo1,45.8
same,SPOT peptide array binding signal intensity,SpNbp2,20
same,SPOT peptide array binding signal intensity,SpPex13,3.5
same,SPOT peptide array binding signal intensity,SpRvs167,2080
same,SPOT peptide array binding signal intensity,SpSla1-D1-D2,333
same,SPOT peptide array binding signal intensity,SpSla1-D3,7
